An excerpt weighted towards active compounds, which were near 4.2% of everything screened.
Wnt act – Wnt/beta-catenin pathway activation; Wnt/beta-catenin reporter cell assay, activator, plate reader; AID 743398; hit rate 1.2% among 300,000; activation, % at 9.35 µM; in the data active = activation above about 30%, passing the limit was not always enough; inconclusive = no clear call, values can overlap the other calls;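 also: 0% = neutral control wells and 100% = positive control wells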
MITF TRPM1 HTS – increases MITF-driven TRPM1 promoter luciferase signal; SK-MEL-5 TRPM1-promoter luciferase, 24 h; % of positive control, neutral wells = 0; activation, % at 12.5 µM; hit rate 0.75% among 300,000; AID 588334;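 active = mean activation of at least 80% with every replicate also reaching 80%; inconclusive = mean reaches 80% but some replicate falls short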;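 also: 0% = neutral control wells and 100% = parthenolide positive control wells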
FXN GAA850 act – activators of GAA850 frataxin (FXN) promoter | AID 540364 | HEK293 lucGAA850 FXN promoter luciferase reporter, 24 h; percent of 10 µM SAHA response | hit rate 0.56% among 360,000 | activation, % at 6 µM;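 active = activation above the average of all compounds screened plus 3 SD, cutoff fixed separately per campaign, cut at about 7.5% in these data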;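 also: 0% = DMSO wells and 100% = 10 µM SAHA wells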
AHR act – human AHR activation | P35869 | AHR-responsive luciferase reporter cells, luminescence | activation, % at 5 µM | hit rate 2.5% among 320,000 | AID 2796; in the data active = activation above about 47%;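 also: 0% = vehicle wells and 100% = reference agonist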
Target sequence (P35869 whole entry, looked up): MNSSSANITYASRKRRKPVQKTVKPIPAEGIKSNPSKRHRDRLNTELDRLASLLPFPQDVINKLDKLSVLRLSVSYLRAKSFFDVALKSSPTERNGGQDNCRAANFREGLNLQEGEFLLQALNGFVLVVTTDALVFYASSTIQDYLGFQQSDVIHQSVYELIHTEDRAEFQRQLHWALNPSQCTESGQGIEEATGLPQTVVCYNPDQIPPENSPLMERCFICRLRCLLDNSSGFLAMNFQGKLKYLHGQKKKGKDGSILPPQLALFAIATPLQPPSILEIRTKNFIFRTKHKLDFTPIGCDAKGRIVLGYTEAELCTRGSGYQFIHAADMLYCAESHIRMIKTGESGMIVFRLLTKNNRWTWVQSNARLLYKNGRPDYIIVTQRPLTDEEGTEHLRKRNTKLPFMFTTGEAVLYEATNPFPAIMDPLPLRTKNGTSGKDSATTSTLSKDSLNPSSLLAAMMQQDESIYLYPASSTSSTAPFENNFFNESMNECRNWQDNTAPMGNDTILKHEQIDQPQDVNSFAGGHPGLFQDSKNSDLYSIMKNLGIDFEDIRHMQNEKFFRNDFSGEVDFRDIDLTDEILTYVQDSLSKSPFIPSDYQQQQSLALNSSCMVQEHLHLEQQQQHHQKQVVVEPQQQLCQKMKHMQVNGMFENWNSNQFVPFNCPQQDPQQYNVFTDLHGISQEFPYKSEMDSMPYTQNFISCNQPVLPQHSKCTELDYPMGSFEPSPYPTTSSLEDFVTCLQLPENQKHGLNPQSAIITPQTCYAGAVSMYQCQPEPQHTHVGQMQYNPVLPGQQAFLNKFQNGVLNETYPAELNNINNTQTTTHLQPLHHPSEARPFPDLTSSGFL
esBAF inh – SWI/SNF esBAF complex inhibition; hit rate 2% among 350,000; AID 602393; mouse ES cells, Bmi1-luciferase knock-in reporter, 24 h; 100% = twice the neutral-well signal; reporter increase, % at 12.5 µM; in the data active = activation above about 40%; inconclusive = no clear call, values can overlap the other calls;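 also: 0% = median of the plate's neutral control wells and 100% = double that signal; a rise in the Bmi1 reporter signal indicates esBAF inhibition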
An asterisk follows results filed as active; u = inconclusive; x = no result shown; ! = a repeat was not active.

SMILES	Wnt act	MITF TRPM1 HTS	FXN GAA850 act	AHR act	esBAF inh
Cc1ccccc1-c1nc(-c2ccc(NC(=O)c3ccc(Br)o3)cc2)no1	x	71.1	-0.1	20.9	48.6*
Nc1nc2ccc(Oc3ccccc3)cc2s1	x	76.9	5.3	x	x
C[C@H]1CCCCO[C@H](CN(C)C(=O)Nc2ccc(F)cc2)[C@@H](C)CN([C@@H](C)CO)C(=O)c2cc(NC(=O)Nc3ccc4c(c3)OCO4)ccc2O1	0.6	x	-4.7	x	50.9*!
CCOc1ccc(N(CC(=O)Nc2ccc(C)cc2)S(C)(=O)=O)cc1	17.1	65.6	4.0	20.5	79.7*
Cn1c(SCc2ccccc2)nnc1-c1ccc2c(c1)OCO2	-4.7	10.8	2.1	10.5	51.7*
C[C@@H]1CCCCO[C@H](CN(C)Cc2ccncc2)[C@H](C)CN([C@H](C)CO)C(=O)c2cc(NC(=O)CCCN(C)C)ccc2O1	x	x	x	x	-6.9
O=C(NC(=O)N1CCN(c2ccccc2)CC1)c1ccc(Cl)cc1	x	x	1.3	0.5	49.5*
Cc1cc(NCc2ccccn2)n2ncc(-c3ccccc3)c2n1	55.8*	x	1.7	73.7*	51.5*
O=C(NCCc1ccccc1)C(c1cccs1)N(C(=O)c1csnn1)C1CC1 (stereo not given)	-4.0	7.1	-1.8	58.3*	-1.4
Cc1ccc(CNC(=O)CN2NS(=O)(=O)c3ccccc3C2=O)cc1	-0.7	x	-0.3	x	-5.4
Cc1cc(NCc2ccccn2)n2nc(C)c(-c3ccc(Cl)cc3)c2n1	-6.3	-29.7	-1.5	15.6	-8.3
CCOc1ccccc1-c1nc(C(N)=O)c2[nH]c(=O)n(-c3ccc(F)cc3)c2n1	-0.5	-14.4	2.0	72.3*	-3.7
CN(C)CCCNC(=O)C[C@H]1CC[C@H](NC(=O)c2ccccc2F)[C@H](CO)O1	x	x	x	x	-3.2
C[C@@H]1CN([C@@H](C)CO)C(=O)c2cccc(NS(=O)(=O)c3ccc(F)cc3)c2O[C@@H]1CN(C)S(=O)(=O)c1ccc(Cl)cc1	x	x	x	x	-2.7
CO[C@H]1CN(C)C(=O)c2cc(NC(=O)Nc3ccc(F)cc3)ccc2OC[C@H](C)NC[C@@H]1C	x	x	x	x	-4.2
CCC(=O)Nc1ccc(Cl)c(NC(=O)c2ccccc2OC)c1	5.0	-2.6	1.4	51.1*	x
CC(C)c1ccc2nc(N)sc2c1	10.9	92.0*	7.4	7.8	-5.3
O=C(CCNC(=O)c1ccco1)Nc1nc(-c2ccccc2)cs1	19.5	x	1.9	36.9	52.7*
C[C@@H]1CN([C@H](C)CO)C(=O)c2cc(NC(=O)CCC(F)(F)F)ccc2O[C@@H](C)CCCCO[C@H]1CN(C)Cc1ccc(C(=O)O)cc1	x	x	x	x	-0.2
Cc1ccc(NC(=O)N2CCC(c3ccccc3)C2)cc1C (stereo not given)	56.3*	127.7*	6.3	3.7	4.3
CCCn1c(NC(=O)c2ccc(C)cc2)nc2ccccc21	2.3	x	3.6	48.6*	28.3
C[C@@H]1CN([C@@H](C)CO)S(=O)(=O)c2ccc(C#CC3(O)CCCC3)cc2O[C@@H]1CN(C)C(=O)Nc1ccccc1	x	x	x	x	-6.9
CC(=O)c1cccc(N=Nc2c(C)[nH]c3ccccc23)c1	12.5	13.1	1.0	63.8*	x
CCC(C)c1ccc(O)c(NC(=O)c2cccnc2)c1 (stereo not given)	x	1.3	-1.4	60.3*	5.2
C[C@H]1CCCCO[C@@H](CN(C)CC2CCCCC2)[C@@H](C)CN([C@@H](C)CO)C(=O)c2cc(NC(=O)NC3CCCCC3)ccc2O1	x	x	x	x	-0.4
SMILES	Wnt act	MITF TRPM1 HTS	FXN GAA850 act	AHR act	esBAF inh
Cc1ccc(NC(=S)NC(=O)c2ccccc2)cc1NC(=S)NC(=O)c1ccccc1	9.2	-15.9	2.9	x	28.2
O=C(Nc1nc2ccccc2s1)c1ccc2sc([C@H]3C[C@H](O)[C@@H](CO)O3)nc2c1	4.5	x	3.4	x	55.0*
C[C@@H]1CCCCO[C@H](CN(C)C(=O)CCC(F)(F)F)[C@H](C)CN([C@@H](C)CO)C(=O)c2cc(NC(=O)NC3CCCCC3)ccc2O1	x	x	x	x	-6.0
Cc1noc(/C=C/Nc2ccc(F)cc2F)c1[N+](=O)[O-]	40.1*	46.6	5.8	64.0*	x
C[C@H](O)C#Cc1cnc2c(c1)C(=O)N([C@@H](C)CO)C[C@@H](C)[C@@H](CN(C)Cc1ccc(-c3ccccc3)cc1)O2	x	x	x	x	-1.5
COc1ccccc1Nc1ccc2nonc2c1[N+](=O)[O-]	2.5	x	3.2	0.8	-1.9
ClC(Cl)(Cl)c1nc(N/N=C/c2ccncc2)c2ccccc2n1	-9.7	-11.2	3.0	66.6*	x
C[C@@H]1CCCCO[C@H](CN(C)Cc2ccccc2)[C@H](C)CN([C@@H](C)CO)C(=O)c2cc(NC(=O)CCC(F)(F)F)ccc2O1	x	x	x	x	-2.5
C[C@H](CO)N1C[C@H](C)[C@@H](CN(C)Cc2ccc(Oc3ccccc3)cc2)Oc2ccc(NS(=O)(=O)c3ccc(Cl)cc3)cc2CC1=O	x	x	x	x	1.5
COc1ccc(OC)c(NC(=O)c2cccc3c2C(=O)N(C2CCCCC2)C3)c1	-3.1	10.5	0.1	14.1	-2.3
Fc1ccc(Nc2nc3ccccc3s2)cc1	-1.4	67.3	4.8	6.8	46.5*
O=C(/C=C\c1cn(-c2ccccc2)nc1-c1ccccc1)Nc1nccs1	x	-1.8	5.3	73.0*	x
Cc1ccc(NC(=O)Nc2ccc3c(c2)C(=O)N(C)[C@H]2CC[C@H](CC(=O)O)O[C@H]2CO3)cc1	x	x	x	x	3.1
C[C@@H]1CN([C@H](C)CO)C(=O)Cc2cc(NS(C)(=O)=O)ccc2O[C@H]1CN(C)CC1CCCCC1	x	x	x	x	-2.4
Cc1ccc(C2/C(=C(/O)c3cnn(-c4ccccc4)c3C)C(=O)C(=O)N2CCN2CCOCC2)o1 (stereo not given)	x	19.9	4.0	6.1	49.7*
CC1(C)CC(=O)C2=C(C1)Nc1cc(Cl)ccc1S2	0.0	x	0.7	53.1*	x
CN(C)/C=N/c1nc(-c2ccc3ccccc3c2)cs1	40.5*	125.0*	3.5	5.0	60.1
COc1ccc(C(=O)CSc2ncnc3nc[nH]c23)cc1	3.7	x	0.7	2.9	x
CCOCC(=O)Nc1c(C(=O)Nc2ccc(OC)cc2OC)oc2ccccc12	x	26.2	3.1	66.6*	19.1
Nc1cccc2c(O)cccc12	6.3	-12.1	1.9	5.0	x
COc1ccccc1NC(=O)OC(C)c1ccc(Cl)cc1 (stereo not given)	1.4	-15.1	2.7	75.4*	-2.7
O=C(Nc1nccs1)c1ccc(Br)o1	x	23.7	2.3	57.5*	23.7
Cc1ccc(-c2cn3cccnc3n2)cc1NC(=O)c1c(-c2ccccc2Cl)noc1C	x	-13.7	-4.6	47.6*	-0.8
C#CCOn1c(-n2nc(C)cc2C)nc2ccccc2c1=O	1.1	-13.7	0.8	4.0	-2.9
O=C(Nc1ccc(Nc2ccccc2)cc1)c1ccc(Br)o1	29.5	41.1	3.3	-3.4	56.9*
SMILES	Wnt act	MITF TRPM1 HTS	FXN GAA850 act	AHR act	esBAF inh
C=CCOc1c(Br)cc(CNc2ccc(NC(=O)C(C)C)c(OC)c2)cc1OCC	1.7	-0.7	-2.8	67.4*	x
O=C(Nc1ccc(Cl)c(Cl)c1)c1cccnc1	-1.3	x	3.7	71.4*	28.1
O=C(NCCn1ccc2ccccc21)c1ccc2c(c1)OCO2	38.0*	77.1	2.5	18.8	52.1*
Cn1c(=O)n(C)c2cc(NC(=O)c3ccc(F)cc3)c(Br)cc21	-2.5	5.1	1.4	-9.2	-4.4
O=C(Nc1cccnc1)c1cc(-c2ccc(Br)cc2)on1	49.7*	x	1.7	1.4	25.9
CCCC#Cc1cnc2c(c1)C(=O)N([C@H](C)CO)C[C@H](C)[C@H](CN(C)C(=O)Nc1cccc(F)c1)O2	x	x	x	x	-8.3
Cc1ccc(NC(=O)c2cc3ccccc3cc2O)cc1	46.4*	77.6	3.9	36.2	43.9*

Screening data as filed in PubChem BioAssay.
